From PubChem BioAssay come the findings set out here.

Values without a mark were called inactive. Active and inactive are the calls of the source. No stated cut-off is given here; in the data, active means inhibition above about 36%; inactive means the rest.

This assay concerns transactivating tegument protein VP16 (Human herpesvirus 1). The assay is described as follows: compounds suppressing VP16-driven luciferase signal – cell-based, luminescence, single concentration, counter-screen for SRC2 inhibitor project (AID 652007). The conditions noted are these: cell-based VP16 transactivation luciferase reporter, at 8.9 µM, stronger effect = higher value.
`O=C(CCl)Nc1cc2[nH]c(=O)[nH]c2cc1Br`: the inhibition was 76.5% (active).

For the compound `Cc1cccc(/C=C(\c2nc3ccccc3[nH]2)S(=O)(=O)c2ccccc2)c1`, the inhibition is 10.3%. The value for `CN(C)CCC(=O)N1C/C(=C/c2ccccc2)C(=O)/C(=C\c2ccccc2)C1` was 86.8% (active). For the compound `C=CC(=O)N1C/C(=C/c2ccc(Cl)cc2)C(=O)/C(=C\c2ccc(Cl)cc2)C1`, the inhibition was 97% (active). The value for `CCN(Cc1ccc(OC)c(F)c1)C(=O)CCl` was 31.8%; that for `CC(C)(C)c1ccc(Oc2ccc(NC(=O)C3CC=CCC3C(=O)O)cc2)cc1` (stereo not given) was 8.31%; that for `COc1ccc(CCNc2ncnc3sc(C)cc23)cc1OC` was 16.6%.

As to `CCCCCc1c(CC)ncn1CCc1ccccc1OC`, the inhibition is 2.9%. Turning to `Cc1ccc(NC(=O)C2=C(c3ccccc3)S(=O)(=O)CCS2(=O)=O)cc1`, the inhibition is 92.8% (active). For the compound `O=C(CCl)N1CCN(S(=O)(=O)Cc2ccccc2)CC1`, the inhibition is 12.1%. Turning to `COc1ccc(OC)c(N(CCN2C(=O)c3ccccc3C2=O)C(=O)CCl)c1`, the inhibition was 30.9%. To `CC(=O)c1c(C)[nH]c(C(=O)COc2cc(C)ccc2C(C)C)c1C` belongs 17.3%. To `COc1ccc(/C=C/c2nc3ccccc3c(=O)o2)cc1` belongs 38.4% (active); to `O=C(NCCOc1cccnc1)c1ccc(OC2CCN(Cc3ccccn3)CC2)cc1`, 15.9%. To `CC1C/C(=C/c2ccncc2)C(=O)/C(=C/c2ccncc2)C1` (stereo not given) belongs 93.7% (active); to `Cc1ccc(C(=O)Sc2cccccc2=O)cc1`, 92.9% (active). For `Cc1ccc(-c2nc(NC(=O)c3nn(C)cc3[N+](=O)[O-])sc2C)cc1`, the inhibition was 35.3%. To `O=C(CCCc1ccccc1)c1ccc2c(c1)OCCO2` belongs 54.7% (active). The value for `O=C(CSc1ncccc1C(=O)O)Nc1ccc2c(c1)OCCO2` was -2.25%; that for `Cc1nnsc1C(=O)NC1CCCc2c1cnn2-c1ccc(C(C)(C)C)cc1` (stereo not given) was 13.8%. The value for `Cc1scc(C(=O)N/N=C/c2ccc([N+](=O)[O-])o2)c1C` was 62.4% (active). `CCOc1ccc(-c2cc(CCCC(=O)Nc3cccc(OC)c3)no2)cc1`: the inhibition is 36.8% (active).

On to `O=C1/C(=C\c2ccccc2)CN(C(=O)CCN2CCCCC2)C/C1=C/c1ccccc1`, for which the inhibition is 85.7% (active). On to `CC(=O)NC(c1cccc([N+](=O)[O-])c1)c1ccc2cccnc2c1O` (stereo not given), for which the inhibition is 0.91%. Take `COc1cccc(C2=CC(=O)CC(C)(C)C2)n1`: the inhibition was -6.05%. For `CCCCCCCCCC[n+]1cccc2c3ccccc3ccc21`, the inhibition is 48.9% (active). For `Cc1ccnc2c1ccc1cccnc12`, the inhibition was -9.35%.

For `CC(C)(C)C(=O)Nc1cc2nn(-c3ccccc3)nc2cc1Cl`, the inhibition is 88.2% (active). Take `O=C(NCCc1c[nH]c2ccccc12)c1ccc([N+](=O)[O-])o1`: the inhibition was 2.92%.

As for `N#Cc1cccc(C=C(C(=O)c2ccccc2)c2ccccc2)c1`, the inhibition is 23%. The value for `CC1C/C(=C\c2cccnc2)C(=O)/C(=C/c2cccnc2)C1` (stereo not given) was 98% (active); that for `O=C(CCl)N(c1ccccc1)c1c[nH]c2ccccc12` was 21.6%; that for `Cc1cc(C)c(C#N)c(Sc2nc(C)c([N+](=O)[O-])c(C)c2C#N)n1` was 12.9%. Regarding `O=C1C=CC2(C=C1)O[C@H](Cc1ccccc1)[C@@H](Cc1ccccc1)O2`, the inhibition is 94.4% (active). For `C=CC(=O)N1C/C(=C/c2ccccc2)C(=O)/C(=C\c2ccccc2)C1`, the inhibition was 88.6% (active). In the case of `COc1ccc(NS(=O)(=O)c2ccc3c(c2)OCCO3)cc1OC`, the inhibition is 10.1%. The value for `COc1ccc(NC(=O)/C(Cl)=C(/Cl)S(=O)Cc2ccccc2)cn1` (stereo not given) was 95.8% (active). The value for `c1ccc2c(c1)CCN(c1ncnc3c1[nH]c1ccccc13)C2` was 25.4%. The value for `CC1CCC/C=C/C(=O)c2c(O)cc(O)cc2CC(=O)O1` (stereo not given) was 19.4%; that for `Cn1cnc([N+](=O)[O-])c1Oc1ccc2ccccc2c1` was 11.9%.
